# Values without a mark were called inactive. Inconclusive results are not listed. Calls of active or inactive are those of the source.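 How the source made its calls, unless noted: active means normalized viability below 100% at a tested concentration; inactive means the rest.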
# How the values were obtained:
# [1] = growth inhibition of DIPG glioma cells, dose response, cell-based, SU-DIPG-XVII, MIPE5.0, CellTiter-Glo, qHTS (AID 1347060; cut-off not given, nearly all actives have AC50 up to about 26 µM;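 further: cells exposed to compound for 48 hours before viability readout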); conditions: SU-DIPG-XVII viability, CellTiter-Glo ATP luminescence
# [2] = growth inhibition of DIPG glioma cells, dose response, cell-based, JHH-DIPG-1, MIPE4.0, CellTiter-Glo, qHTS (AID 1347062; cut-off not given, nearly all actives have AC50 up to about 27 µM;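 further: cells exposed to compound for two days before readout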); conditions: JHH-DIPG-1 viability, CellTiter-Glo ATP luminescence
# [3] = growth inhibition of DIPG glioma cells, dose response, cell-based, SU-DIPG-IV, MIPE4.0, CellTiter-Glo, qHTS (AID 1347063; cut-off not given, nearly all actives have AC50 up to about 30 µM;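 further: compound exposure lasted 48 hours before the viability readout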); conditions: SU-DIPG-IV viability, CellTiter-Glo ATP luminescence
# [4] = growth inhibition of DIPG glioma cells, dose response, cell-based, SU-DIPG-XIII, MIPE5.0, CellTiter-Glo, qHTS (AID 1347064; cut-off not given, nearly all actives have AC50 up to about 23 µM;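 further: cells exposed to compound for 48 hours before the viability read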); conditions: SU-DIPG-XIII viability, CellTiter-Glo ATP luminescence
# [5] = viability loss in pontine glioma line – cell-based, SU-DIPG-XXV, MIPE5.0, CellTiter-Glo, qHTS, dose response (AID 1347065; cut-off not given, nearly all actives have AC50 up to about 26 µM;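 further: cells exposed to compound for 48 hours before ATP readout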); conditions: CellTiter-Glo ATP luminescence
# [6] = JHH-DIPG-1 glioma cell viability, MIPE5.0 library, CellTiter-Glo luminescence, qHTS (AID 1347067; cut-off not given, nearly all actives have AC50 up to about 26 µM;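 further: cells exposed to compound for 48 hours before readout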); conditions: JHH-DIPG-1 glioma viability, CellTiter-Glo ATP luminescence
# [7] = SU-DIPG-XXV glioma cell viability, MIPE5.0 library, qHTS (AID 1347068; cut-off not given, nearly all actives have IC50 up to about 30 µM;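 further: cells exposed to compound for 48 hours before viability readout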)
# [8] = ovarian cancer cell viability with rucaparib, profiling panel, oncology-focused library, rucaparib conditional (AID 1508598); conditions: patient-derived ovarian cancer cells, CellTiter-Glo viability, 144 h, stronger effect = lower value
smiles,measurement,setting,value
COc1cc(OC)c(/C=C/S(=O)(=O)Cc2ccc(OC)c(NCC(=O)O)c2)c(OC)c1,AC50,[1],93.4 nM (active)
same,AC50,[2],935 nM (active)
same,AC50,[3],26.4 nM (active)
same,AC50,[4],295 nM (active)
same,AC50,[5],118 nM (active)
same,AC50,[6],118 nM (active)
same,IC50,[7],66.1 nM (active)
same,viability,"[8]; at 0.000305 µM, OCI-C5x cells, with rucaparib 10 µM, 100% = cells with rucaparib alone",110%
same,viability,"[8]; at 0.000305 µM, OCI-C5x cells, without rucaparib",120%
same,viability,"[8]; at 0.000305 µM, OCI-P5x cells, with rucaparib 20 µM, 100% = cells with rucaparib alone",106%
same,viability,"[8]; at 0.000305 µM, OCI-P5x cells, without rucaparib",75.1% (active)
same,viability,"[8]; at 0.00122 µM, OCI-C5x cells, with rucaparib 10 µM, 100% = cells with rucaparib alone",114%
same,viability,"[8]; at 0.00122 µM, OCI-C5x cells, without rucaparib",111%
same,viability,"[8]; at 0.00122 µM, OCI-P5x cells, with rucaparib 20 µM, 100% = cells with rucaparib alone",102%
same,viability,"[8]; at 0.00122 µM, OCI-P5x cells, without rucaparib",104%
same,viability,"[8]; at 0.00488 µM, OCI-C5x cells, with rucaparib 10 µM, 100% = cells with rucaparib alone",107%
same,viability,"[8]; at 0.00488 µM, OCI-C5x cells, without rucaparib",115%
same,viability,"[8]; at 0.00488 µM, OCI-P5x cells, with rucaparib 20 µM, 100% = cells with rucaparib alone",103%
same,viability,"[8]; at 0.00488 µM, OCI-P5x cells, without rucaparib",101%
same,viability,"[8]; at 0.0195 µM, OCI-C5x cells, with rucaparib 10 µM, 100% = cells with rucaparib alone",91.1% (active)
same,viability,"[8]; at 0.0195 µM, OCI-C5x cells, without rucaparib",88% (active)
same,viability,"[8]; at 0.0195 µM, OCI-P5x cells, with rucaparib 20 µM, 100% = cells with rucaparib alone",94.8% (active)
same,viability,"[8]; at 0.0195 µM, OCI-P5x cells, without rucaparib",61.6% (active)
same,viability,"[8]; at 0.0781 µM, OCI-C5x cells, with rucaparib 10 µM, 100% = cells with rucaparib alone",53.4% (active)
same,viability,"[8]; at 0.0781 µM, OCI-C5x cells, without rucaparib",45% (active)
same,viability,"[8]; at 0.0781 µM, OCI-P5x cells, with rucaparib 20 µM, 100% = cells with rucaparib alone",73.5% (active)
same,viability,"[8]; at 0.0781 µM, OCI-P5x cells, without rucaparib",23.1% (active)
same,viability,"[8]; at 0.313 µM, OCI-C5x cells, with rucaparib 10 µM, 100% = cells with rucaparib alone",50.7% (active)
same,viability,"[8]; at 0.313 µM, OCI-C5x cells, without rucaparib",35.9% (active)
same,viability,"[8]; at 0.313 µM, OCI-P5x cells, with rucaparib 20 µM, 100% = cells with rucaparib alone",56.6% (active)

# Reference: PubChem BioAssay
